# Sampled rows, rich in hits. Any-hit rate of the full collection: about 19%.
# ELG1 DNA repair: blocks ELG1-dependent DNA repair in HEK293T cells; HEK293T ELG1-luciferase reporter, luminescence, 16 h; DNA damage induced by 5-fluorouridine; Potency, µM (highest dose often 46.1 µM), for the others: top-dose activity change, negative = inhibition, usual class: inhibitors; hit rate 2.3% among 330,000; AID 504467; also: potency is read from the fitted curve at half-maximal effect; nearly all actives have a fitted effect of over 55% in size
#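 In this reporter screen, reduction of luminescence relative to DMSO vehicle indicated activity. Compounds and 5-fluorouridine were added together to 2,000 cells per well, incubated for 16 hr at 37 °C, then developed with ONE-Glo.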
# Giardia kill: Giardia lamblia killing | hit rate 0.15% among 340,000 | Giardia lamblia trophozoite viability | activity change, % at 7.66 µM, hits read low; in the data active = activity change below about -80%; inconclusive = between about -30% and that limit;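 also: parasites exposed to compound for two days anaerobically before the ATP read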
#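 Trophozoite viability was measured as ATP-dependent luminescence, read 15-30 min after reagent addition. Before that, parasites at 100 cells/well were exposed to compounds for 48 h, anaerobically, at 37 deg C.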
# TDP1 inh: blocks human tyrosyl-DNA phosphodiesterase 1; Q9NUW8; Potency, µM (titrated, usually from 130 µM), without a hit: top-dose activity change, negative = inhibition, hits mostly inhibitors; recombinant TDP1, AlphaScreen DNA substrate cleavage; hit rate 0.28% among 350,000; also: potency is read from the fitted curve at half-maximal effect; nearly all actives have a fitted effect of over 40% in size
# Target sequence (Q9NUW8 whole entry, looked up): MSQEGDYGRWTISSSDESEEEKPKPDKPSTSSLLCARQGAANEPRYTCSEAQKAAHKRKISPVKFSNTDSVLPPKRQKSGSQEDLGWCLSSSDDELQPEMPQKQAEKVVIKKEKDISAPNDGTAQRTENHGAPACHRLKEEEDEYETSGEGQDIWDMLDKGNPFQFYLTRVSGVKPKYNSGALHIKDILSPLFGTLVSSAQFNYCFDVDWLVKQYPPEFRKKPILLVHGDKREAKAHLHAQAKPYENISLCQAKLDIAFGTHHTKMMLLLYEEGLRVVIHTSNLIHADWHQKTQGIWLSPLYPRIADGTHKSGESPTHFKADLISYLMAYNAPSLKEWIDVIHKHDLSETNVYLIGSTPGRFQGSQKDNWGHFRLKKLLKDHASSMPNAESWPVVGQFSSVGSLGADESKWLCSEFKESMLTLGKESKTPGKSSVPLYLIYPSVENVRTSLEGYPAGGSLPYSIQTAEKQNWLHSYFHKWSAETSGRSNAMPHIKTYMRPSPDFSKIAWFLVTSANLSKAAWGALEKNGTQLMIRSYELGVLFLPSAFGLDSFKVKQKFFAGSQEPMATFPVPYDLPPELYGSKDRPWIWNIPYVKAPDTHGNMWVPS
#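 E. coli-derived human Tdp1, 1 nM final. Cpd preinc 15 min RT; substrate 15 nM final, 5 min RT; AS bead mix 10 ug/ml final, 10 min RT. Signal loss = tyrosine-FITC cleavage. No-enzyme wells = max signal.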
# TDP1 cell noCPT: qHTS for Inhibitors of human tyrosyl-DNA phosphodiesterase 1 (TDP1): qHTS in cells in absence of CPT; DT40 Tdp1-/- hTDP1 cells, no CPT, ATP luminescence, 48 h; Potency, µM (highest dose often 46.2 µM), inactives show at the highest dose activity change, negative = growth inhibition, usual class: inhibitors; hit rate 15% among 420,000; AID 686978, 2013; also: potency is read from the fitted curve at half-maximal effect; nearly all actives have a fitted effect of over 55% in size
#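 Growth kinetics read by CellTiter-Glo luminescence after ≥48 hr at 37 °C. Cells: DT40 Tdp1-/- stably carrying human TDP1, 400 per well, compound exposure in the absence of CPT (DMSO vehicle).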
# IL-1B inflam inh: inhibitors of inflammasome signaling (IL-1 beta secretion); THP-1 LPS/ATP IL-1B secretion, AlphaLISA, 16 h; stronger effect = lower value; activity change, % at 57.5 µM; hit rate 4.7% among 360,000; AID 743279; in the data active = activity change below about -50%; inconclusive = mostly about -30% to -49%
#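 THP-1 cells pretreated 1 hr with compounds (up to 57.5 uM final), then stimulated with LPS (250 ng/mL final) plus ATP (1.25 mM final); secreted IL-1B measured by AlphaLISA after 16 hr, decreased signal indicating inhibition.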
# DT40 TDP1 CPT: growth inhibition of DT40 Tdp1-/-;hTDP1 cells with camptothecin (screen for TDP1 inhibitors); chicken DT40 Tdp1-/-;hTDP1 cells + 20 nM CPT, ATP luminescence, 48 h; Potency, µM (titrated, usually from 46.2 µM), for the others: at the top dose activity change, negative = growth inhibition, actives largely listed as inhibitors; hit rate 12% among 420,000; also: potency is read from the fitted curve at half-maximal effect; nearly all actives have a fitted effect of over 55% in size
#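 Chicken DT40 Tdp1-/- cells complemented with human TDP1, 400 cells/well, exposed to compounds plus 20 nM camptothecin for at least 48 h at 37 C; viability read as ATP content by CellTiter-Glo luminescence.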
# * = called active by the depositor; u = inconclusive; x = no result shown; [ ] = remark or other dose. Unless noted, calls follow the shape of the dose curve; as a rule, active = well fitted curve in the direction sought with a large enough effect; inconclusive = small, poorly fitted or top-dose-only effect, or another doubt; inactive = no such curve, though single readings can be large; an effect the other way counts as inactive or inconclusive. % is scaled to controls: 0 for no effect and ±100 for the full control effect.
SMILES,ELG1 DNA repair,Giardia kill,TDP1 inh,TDP1 cell noCPT,IL-1B inflam inh,DT40 TDP1 CPT
COc1ccc(-n2cc(CNCc3cnc4ccccn34)c(-c3cccc(F)c3)n2)cc1,-1%,-7,x,u,-73*,u
COc1ccc(CCNC(=O)C2CCN(C(=O)c3ccc(C(C)(C)C)cc3)CC2)cc1,15%,-11,3%,u,0,u
Oc1ccc(Cl)cc1C1=NNC(c2ccc(Cl)cc2)C1 (stereo not given),u,-23,3%,13µM*,u,23µM*
COc1cc2nc(N(C)C)c(CNCc3cccc4ccccc34)cc2c(OC)c1OC,x,x,x,u,x,-6%[9.04 µM]
O=C(O)C1C2C=CC3(O2)C1C(=O)N1c2ccccc2C2OCCC2C13 (stereo not given),x,10,40µM*,0%,17,-3%
N#C/C(=C/Nc1ccccc1F)S(=O)(=O)c1ccc(Cl)cc1,11%,20,x,0%,-6,1%
CCc1cccc(C)c1NC(=O)CN1CCCN(Cc2ccc(C)cc2)S1(=O)=O,x,x,8%,10µM*,x,16µM*
CCOc1cc(CNC(=O)c2cc(-c3ccccc3)n[nH]2)cc(OCC)c1OCC,x,x,3%,u,x,u
COc1ccc(C(=O)N2CCN(Cc3nc(CC4CC4)no3)CC2)cc1,-2%,0,6%,0%,17,-14%
Clc1cccc(-c2cccc3nccn23)c1,x,x,x,21µM*,16,23µM*
CCCn1c(NCc2ccc3c(c2)OCO3)nc2ccccc21,u,-4,1%,u,u,u
CN(Cc1ccc(C(C)(C)C)cc1)C(=O)c1ccc2c(=O)n3c(nc2c1)CCC3,-24%,-9,-6%,21µM*,8,21µM*
Cc1ccc(-c2cc(-c3ccc(F)cc3)c(C#N)c(N)n2)o1,0%,-3,0%,u,1,u
COc1cc2c(NC3CCN(C)CC3)nc(N3CCN(C)CC3)nc2cc1OCCOCCN(C)C,x,x,x,-9%,x,-15%
O=C(Nc1ccc(F)cc1)c1nc(SCc2ccccc2F)ncc1Cl,x,x,-5%,-11%,x,0%
CSCCC(NC=O)C(=O)NC(CC(C)C)C(=O)NC(Cc1ccccc1)C(=O)O (stereo not given),x,x,8%[56.1 µM],-3%,x,-4%
Cc1ccccc1-n1ncc2c1CC(C)(C)CC2NC(=O)c1snnc1C (stereo not given),10%,19,8%,26µM*,5,u
CCn1c(/C=C/c2ccccc2[N+](=O)[O-])nc2ccccc2c1=O,u,29,9%,u,14,u
Cc1ccc(NC(=O)c2ccc3nsnc3c2)c(Cl)c1,u,u,2%,u,-20,-13%
Cc1ncsc1CCC(=O)N1CCCC(Nc2ccc(C(C)C)cc2)C1 (stereo not given),-10%,5,7%,26µM*,1,u
Cc1cc(C)nc(N(C#N)CN2C(=O)c3ccccc3S2(=O)=O)n1,0%,-11,-2%,15µM*,-14,u
CCc1nn(CCCC(=O)NC2CCCCC2C)c(=O)c2cc3occc3n12 (stereo not given),x,x,x,26µM*,3,u
